Results from the supplement of paper PMC10849652.
The full data set covers some 8,800 targets. This sample favours those with a hit. About 0.5% of all pairs of compound and target were hits.

Columns and labels:
Experiment in all cases: log2 fold change, soluble protein after heating vs DMSO (PISA); higher = thermal stabilisation; K562 lysate, 10 uM; active = over 0.2 and 3.5 SD of the protein, either way, in both replicates (recomputed)
erlotinib = compound: C#Cc1cccc(Nc2ncnc3cc(OCCOC)c(OCCOC)cc23)c1 [erlotinib]
How it was run: (§1)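 Pellets of K562 cells were dounce-homogenised in PBS pH 7.4 with 1 mM MgCl2, and the crude extract was held at 1 mg/mL protein for a 30 min treatment with 10 μM compound. Aliquots were heated for 3 min over 48°C-58°C and pooled before NP-40 was added to 0.5% at 4°C. The supernatant from 21,000xg for 90 min was quantified by TMTpro 16plex LC-MS/MS with channel sums equalised. Values are reported from duplicates as log-two fold change in thermal stability relative to solvent controls.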

[1] = compound: C/C(=N\NC(=O)C1=CC(=CC=C1)S(=O)(=O)N2CCOCC2)/C3=C(C=CC(=C3)Cl)O
How it was run: as §1

[2] = compound: C1=CC(=CC=C1C2=NC3=C(N2)C=C(C=C3)C(=O)N)OC4=CC=C(C=C4)Cl
How it was run: as §1

[3] = compound: C1=CC2=C(C=CC(=C2)/C=C\3/C(=O)NC(=NCC4=CC=CS4)S3)N=C1
How it was run: as §1

[4] = compound: C1=CC2=NC=CN=C2C=C1/C=C/3\C(=O)NC(=O)S3
How it was run: as §1

[5] = compound: C1=CC=C(C=C1)C2=NC(=C(N2)C3=CC=NC=C3)C4=CC(=C(C=C4)Cl)O
How it was run: as §1

[6] = compound: C1=CC=C2C(=C1)C3=NNC4=CC=CC(=C43)C2=O
How it was run: as §1

[7] = compound: C1CCN(C1)C(=O)NC2=CC=CC(=C2)NC3=NC=C(C(=N3)NCCC4=CN=CN4)Br
How it was run: as §1

[8] = compound: C1CN(CCC1(CC2=CC=C(C=C2)Cl)N)C3=NC=NC4=C3C=CN4
How it was run: as §1

IRAK-1-4 Inhibitor I = compound: C1COCCN1CCN2C3=CC=CC=C3N=C2NC(=O)C4=CC(=CC=C4)[N+](=O)[O-] [IRAK-1-4 Inhibitor I]
How it was run: as §1

ibrutinib = compound: C=CC(=O)N1CCC[C@@H](n2nc(-c3ccc(Oc4ccccc4)cc3)c3c(N)ncnc32)C1 [ibrutinib]
How it was run: as §1

[9] = compound: CC(=O)c1cnc2ccc(-c3cc(Cl)c(O)c(Cl)c3)nc2c1N[C@H]1CC[C@H](CN(C)C)CC1
How it was run: as §1

ralimetinib = compound: CC(C)(C)Cn1c(N)nc2ccc(-c3[nH]c(C(C)(C)C)nc3-c3ccc(F)cc3)nc21 [ralimetinib]
How it was run: as §1

[10] = compound: CC(C)(O)CC(=O)NCCn1ccc2ncnc(Nc3ccc(Oc4cccc(C(F)(F)F)c4)c(Cl)c3)c21
How it was run: as §1

[11] = compound: CC(C)C1=C2N=C(C=C(N2N=C1)NCC3=CC=CC=C3)NCCCCCCN
How it was run: as §1

[12] = compound: CC1=C(C(CC(=O)N1)C2=CC=C(C=C2)C(F)(F)F)C(=O)NC3=C(C=C4C(=C3)C=NN4)F
How it was run: as §1

[13] = compound: CC1=C(C2=C(C=C1)C(=O)C3=CC=CC=C3N2CCCN)C
How it was run: as §1

[14] = compound: CC1=C(C=C(C=C1)NC(=O)C2=CC(=CC=C2)C(C)(C)C#N)NC3=CC4=C(C=C3)N=CN(C4=O)C
How it was run: as §1

[15] = compound: CC1=C(C=C(C=C1)NC(=O)C2=CC(=CC=C2)N(C)C)NC(=O)C3=CC=C(C=C3)O
How it was run: as §1

[16] = compound: CC1=CC=C(C=C1)SC2=C3C=C(SC3=CN=C2)C(=O)N
How it was run: as §1

Measured: log2 fold change

DHRS1 (UniProt Q96LJ7)
Chain of UniProt Q96LJ7 (Q96LJ7 whole entry, looked up): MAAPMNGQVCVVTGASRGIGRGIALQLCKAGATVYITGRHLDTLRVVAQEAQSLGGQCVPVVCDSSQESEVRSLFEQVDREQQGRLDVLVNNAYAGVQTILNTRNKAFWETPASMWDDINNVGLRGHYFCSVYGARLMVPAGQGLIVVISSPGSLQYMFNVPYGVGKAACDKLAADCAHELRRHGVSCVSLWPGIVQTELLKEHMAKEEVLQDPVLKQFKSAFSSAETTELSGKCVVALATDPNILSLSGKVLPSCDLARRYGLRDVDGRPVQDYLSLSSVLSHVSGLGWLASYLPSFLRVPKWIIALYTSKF
active: [1] 0.898 | [5] 0.654
inactive: erlotinib 0.024 | [2] -0.017 | [3] -0.008 | [4] -0.036 | [6] 0.05 | [7] -0.052 | [8] 0.105 | IRAK-1-4 Inhibitor I -0.051 | ibrutinib -0.057 | [9] -0.037 | ralimetinib 0.01 | [10] 0.089 | [11] 0.058 | [12] 0.024 | [13] -0.104 | [14] 0.001 | [15] -0.035 | [16] -0.001

DENND6A (UniProt Q8IWF6)
Chain of UniProt Q8IWF6 (Q8IWF6 whole entry, looked up): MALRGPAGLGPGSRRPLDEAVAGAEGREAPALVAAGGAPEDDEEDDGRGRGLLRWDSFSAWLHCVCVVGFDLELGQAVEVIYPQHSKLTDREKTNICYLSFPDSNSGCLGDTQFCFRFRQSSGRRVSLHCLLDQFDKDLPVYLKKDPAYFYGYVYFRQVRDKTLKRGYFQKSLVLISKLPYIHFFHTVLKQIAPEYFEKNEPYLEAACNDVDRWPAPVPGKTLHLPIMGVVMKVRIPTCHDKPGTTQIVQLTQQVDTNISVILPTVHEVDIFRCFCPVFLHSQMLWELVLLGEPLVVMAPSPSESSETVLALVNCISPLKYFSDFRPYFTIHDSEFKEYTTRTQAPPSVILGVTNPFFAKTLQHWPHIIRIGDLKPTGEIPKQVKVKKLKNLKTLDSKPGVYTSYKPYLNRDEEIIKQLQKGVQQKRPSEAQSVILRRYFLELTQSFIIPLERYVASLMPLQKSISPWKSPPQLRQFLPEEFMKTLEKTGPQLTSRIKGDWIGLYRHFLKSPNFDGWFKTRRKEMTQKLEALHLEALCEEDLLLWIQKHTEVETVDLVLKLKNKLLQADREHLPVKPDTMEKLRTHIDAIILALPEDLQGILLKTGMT
inactive: erlotinib -0.019 | [1] 0.232 | [2] 0.004 | [3] 0.073 | [4] 0.048 | [5] 0.024 | [6] 0.003 | [7] 0.029 | [8] 0.083 | IRAK-1-4 Inhibitor I 0.025 | ibrutinib 0.014 | [9] 0.064 | ralimetinib 0.052 | [10] -0.047 | [11] 0.037 | [12] 0.002 | [13] -0.03 | [14] 0.001 | [15] 0.022 | [16] 0.051

COG3 (UniProt Q96JB2)
Chain of UniProt Q96JB2 (Q96JB2 whole entry, looked up): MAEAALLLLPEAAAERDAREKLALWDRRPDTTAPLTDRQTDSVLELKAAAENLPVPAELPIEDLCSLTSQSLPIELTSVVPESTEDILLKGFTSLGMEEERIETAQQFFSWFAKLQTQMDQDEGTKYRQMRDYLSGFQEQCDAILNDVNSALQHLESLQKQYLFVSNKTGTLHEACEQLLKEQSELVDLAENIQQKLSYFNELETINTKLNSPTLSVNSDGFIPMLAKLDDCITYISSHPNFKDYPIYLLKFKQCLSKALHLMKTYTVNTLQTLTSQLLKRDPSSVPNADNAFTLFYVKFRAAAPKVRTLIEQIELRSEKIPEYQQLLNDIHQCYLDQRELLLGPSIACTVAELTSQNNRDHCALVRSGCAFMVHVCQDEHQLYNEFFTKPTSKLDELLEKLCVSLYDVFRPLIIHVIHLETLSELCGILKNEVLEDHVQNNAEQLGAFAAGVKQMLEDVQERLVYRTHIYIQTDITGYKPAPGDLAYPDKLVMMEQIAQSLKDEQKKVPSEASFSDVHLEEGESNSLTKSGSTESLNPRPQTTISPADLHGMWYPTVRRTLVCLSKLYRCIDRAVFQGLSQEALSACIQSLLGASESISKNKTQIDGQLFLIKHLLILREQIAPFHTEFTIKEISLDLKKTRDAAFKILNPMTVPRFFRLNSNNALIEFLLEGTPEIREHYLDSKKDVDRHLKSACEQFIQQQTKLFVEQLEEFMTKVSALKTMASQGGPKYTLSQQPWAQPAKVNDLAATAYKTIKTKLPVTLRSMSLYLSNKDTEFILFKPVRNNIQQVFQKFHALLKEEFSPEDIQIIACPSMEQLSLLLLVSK
inactive: erlotinib 0.045 | [1] 0.053 | [2] -0.037 | [3] -0.049 | [4] -0.008 | [5] -0.022 | [6] -0.056 | [7] -0.02 | [8] -0.01 | IRAK-1-4 Inhibitor I 0.012 | ibrutinib 0.026 | [9] -0.008 | ralimetinib 0.052 | [10] -0.042 | [11] -0.04 | [12] 0.006 | [13] -0.019 | [14] 0.02 | [15] 0.044 | [16] 0.02

CRABP2 (UniProt P29373)
inactive: erlotinib 0.026 | [1] -0.112 | [2] -0.017 | [3] -0.063 | [4] 0.2 | [5] -0.042 | [6] -0.151 | [8] 0.309 | IRAK-1-4 Inhibitor I -0.024 | ibrutinib -0.039 | [9] 0.061 | ralimetinib 0.097 | [10] -0.015 | [11] -0.002 | [12] 0.176 | [13] -0.088 | [14] -0.028 | [15] 0.082 | [16] -0.03
active: [7] 0.399

DNAJC5 (UniProt Q9H3Z4)
Chain of UniProt Q9H3Z4 (Q9H3Z4 whole entry, looked up): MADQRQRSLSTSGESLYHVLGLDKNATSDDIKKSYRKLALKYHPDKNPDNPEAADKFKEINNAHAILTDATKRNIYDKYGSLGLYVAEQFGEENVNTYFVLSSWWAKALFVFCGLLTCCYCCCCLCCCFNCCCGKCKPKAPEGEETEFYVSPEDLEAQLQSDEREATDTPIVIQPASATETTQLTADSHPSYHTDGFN
inactive: erlotinib -0.003 | [1] 0.037 | [2] -0.018 | [3] -0.021 | [4] 0.053 | [5] 0.033 | [6] 0 | [7] 0.049 | [8] -0.005 | IRAK-1-4 Inhibitor I -0.012 | ibrutinib -0.029 | [9] -0.072 | ralimetinib -0.013 | [10] -0.043 | [11] -0.044 | [12] 0.06 | [13] -0.008 | [14] 0.048 | [15] -0.036 | [16] -0.116

CNOT4 isoform 6 (UniProt O95628)
Chain of UniProt O95628 (O95628 whole entry, looked up): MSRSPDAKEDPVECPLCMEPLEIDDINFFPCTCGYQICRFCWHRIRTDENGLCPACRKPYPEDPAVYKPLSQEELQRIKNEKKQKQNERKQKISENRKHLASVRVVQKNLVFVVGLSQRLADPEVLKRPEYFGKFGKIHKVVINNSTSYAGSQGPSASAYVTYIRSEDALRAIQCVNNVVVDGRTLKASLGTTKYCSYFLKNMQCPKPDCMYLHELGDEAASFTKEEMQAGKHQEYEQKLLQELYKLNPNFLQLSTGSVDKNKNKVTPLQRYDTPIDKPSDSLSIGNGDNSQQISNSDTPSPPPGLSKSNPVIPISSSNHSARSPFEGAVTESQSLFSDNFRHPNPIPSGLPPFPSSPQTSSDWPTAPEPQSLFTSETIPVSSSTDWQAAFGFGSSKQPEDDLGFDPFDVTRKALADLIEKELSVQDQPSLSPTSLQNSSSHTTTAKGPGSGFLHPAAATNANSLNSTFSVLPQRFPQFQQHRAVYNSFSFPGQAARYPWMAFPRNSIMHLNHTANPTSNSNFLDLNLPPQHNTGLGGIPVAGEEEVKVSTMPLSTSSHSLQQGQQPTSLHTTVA
active: [14] -0.281
inactive: erlotinib -0.025 | [1] -0.016 | [2] 0.005 | [3] 0.017 | [4] 0.009 | [5] -0.035 | [6] 0.043 | [7] -0.032 | [8] -0.013 | IRAK-1-4 Inhibitor I 0.041 | ibrutinib -0.004 | [9] 0.021 | ralimetinib 0.033 | [10] -0.007 | [11] -0.003 | [12] 0.049 | [13] 0.037 | [15] -0.026 | [16] 0.012

CUL1 (UniProt Q13616)
Chain of UniProt Q13616 (Q13616 whole entry, looked up): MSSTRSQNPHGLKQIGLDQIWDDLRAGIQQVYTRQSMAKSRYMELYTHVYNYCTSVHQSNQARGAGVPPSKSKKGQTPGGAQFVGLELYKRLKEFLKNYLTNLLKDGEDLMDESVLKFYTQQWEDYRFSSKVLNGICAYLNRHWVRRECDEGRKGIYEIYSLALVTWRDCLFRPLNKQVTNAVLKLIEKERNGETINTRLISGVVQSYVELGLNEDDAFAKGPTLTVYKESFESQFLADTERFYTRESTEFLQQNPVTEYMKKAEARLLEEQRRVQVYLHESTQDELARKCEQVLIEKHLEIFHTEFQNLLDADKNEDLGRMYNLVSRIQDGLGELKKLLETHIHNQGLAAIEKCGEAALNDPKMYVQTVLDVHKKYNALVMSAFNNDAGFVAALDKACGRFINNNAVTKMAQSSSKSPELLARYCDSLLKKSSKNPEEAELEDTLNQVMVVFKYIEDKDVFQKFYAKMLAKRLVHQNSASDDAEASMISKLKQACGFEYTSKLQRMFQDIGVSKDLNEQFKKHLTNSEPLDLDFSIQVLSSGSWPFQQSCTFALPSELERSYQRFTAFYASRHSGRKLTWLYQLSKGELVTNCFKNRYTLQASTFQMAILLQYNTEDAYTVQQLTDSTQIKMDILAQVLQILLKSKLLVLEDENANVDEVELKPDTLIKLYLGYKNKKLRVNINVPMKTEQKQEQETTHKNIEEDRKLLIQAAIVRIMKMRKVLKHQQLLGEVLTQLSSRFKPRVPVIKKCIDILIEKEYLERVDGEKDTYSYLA
inactive: erlotinib -0.011 | [1] 0.006 | [2] 0.026 | [3] 0.01 | [4] 0.009 | [5] -0.011 | [6] 0.017 | [7] 0 | [8] -0.006 | IRAK-1-4 Inhibitor I -0.013 | ibrutinib 0.02 | [9] 0.005 | ralimetinib -0.004 | [10] -0.016 | [11] -0.018 | [12] -0.014 | [13] 0.016 | [14] 0.02 | [15] -0.001 | [16] -0.01

CIC (UniProt I3L2J0)
inactive: erlotinib 0.013 | [1] -0.248 | [2] 0.079 | [3] 0.122 | [4] 0.027 | [5] -0.047 | [6] -0.062 | [7] 0.005 | [8] -0.04 | IRAK-1-4 Inhibitor I 0.04 | ibrutinib 0.036 | [9] 0.044 | ralimetinib 0.055 | [10] -0.083 | [11] 0.013 | [12] 0.054 | [13] -0.044 | [14] 0.029 | [15] 0.02 | [16] 0.028

CNIH4 (UniProt Q9P003)
inactive: erlotinib 0.049 | [1] -0.139 | [2] -0.06 | [3] 0.129 | [4] -0.071 | [5] -0.022 | [6] -0.162 | [7] 0.01 | [8] -0.131 | IRAK-1-4 Inhibitor I -0.078 | ibrutinib 0.13 | [9] -0.014 | ralimetinib 0.006 | [10] -0.152 | [11] 0.278 | [12] 0.066 | [13] -0.115 | [14] -0.008 | [15] 0.211 | [16] -0.024

CMPK2 (UniProt Q5EBM0)
Chain of UniProt Q5EBM0 (Q5EBM0 whole entry, looked up): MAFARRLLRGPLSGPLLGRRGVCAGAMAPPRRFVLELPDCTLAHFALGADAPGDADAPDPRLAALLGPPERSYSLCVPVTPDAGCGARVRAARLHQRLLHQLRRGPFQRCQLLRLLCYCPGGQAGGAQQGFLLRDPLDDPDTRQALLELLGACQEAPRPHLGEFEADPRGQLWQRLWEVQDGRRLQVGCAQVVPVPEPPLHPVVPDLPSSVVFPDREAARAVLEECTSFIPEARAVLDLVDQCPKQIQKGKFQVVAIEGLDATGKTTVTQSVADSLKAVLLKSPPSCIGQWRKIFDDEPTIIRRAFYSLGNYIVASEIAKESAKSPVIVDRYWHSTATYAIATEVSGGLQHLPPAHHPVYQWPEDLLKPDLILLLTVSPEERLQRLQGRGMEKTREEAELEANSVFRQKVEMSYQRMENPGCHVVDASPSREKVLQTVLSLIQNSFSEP
inactive: erlotinib -0.019 | [1] 0.07 | [2] 0.006 | [3] -0.035 | [4] -0.016 | [5] 0.004 | [6] -0.038 | [7] -0.03 | [8] 0.031 | IRAK-1-4 Inhibitor I 0.024 | ibrutinib 0.012 | [9] 0.045 | ralimetinib -0.012 | [10] 0.012 | [11] 0.026 | [12] 0.014 | [13] 0.027 | [14] 0.009 | [15] -0.018 | [16] -0.01

CIB1 (UniProt Q99828)
Chain of UniProt Q99828 (Q99828 whole entry, looked up): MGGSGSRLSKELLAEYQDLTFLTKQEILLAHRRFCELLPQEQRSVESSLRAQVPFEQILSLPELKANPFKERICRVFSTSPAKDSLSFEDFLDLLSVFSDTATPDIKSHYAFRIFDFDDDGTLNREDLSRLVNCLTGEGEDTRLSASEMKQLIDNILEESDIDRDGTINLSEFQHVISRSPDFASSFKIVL
inactive: erlotinib -0.039 | [1] 0.126 | [2] 0.013 | [3] 0.042 | [4] -0.227 | [5] 0.023 | [6] 0.02 | [7] 0.045 | [8] 0.073 | IRAK-1-4 Inhibitor I 0.026 | ibrutinib 0.096 | [9] -0.137 | ralimetinib 0.004 | [10] -0.056 | [11] -0.027 | [12] 0.007 | [13] -0.041 | [14] 0.042 | [15] -0.003 | [16] -0.066

COG6 (UniProt Q9Y2V7)
inactive: erlotinib -0.059 | [1] 0.153 | [2] -0.074 | [3] -0.07 | [4] -0.008 | [5] 0.015 | [6] 0.024 | [7] 0.008 | [8] 0.077 | IRAK-1-4 Inhibitor I 0.006 | ibrutinib -0.003 | [9] 0.005 | ralimetinib 0.016 | [10] -0.059 | [11] -0.028 | [12] -0.017 | [13] 0.016 | [14] 0.004 | [15] 0.033 | [16] 0.021

CYP51A1 (UniProt Q16850)
inactive: erlotinib -0.029 | [1] 0.045 | [2] 0.193 | [3] 0.058 | [4] -0.087 | [5] -0.041 | [6] 0.118 | [7] -0.092 | [8] -0.023 | IRAK-1-4 Inhibitor I 0.043 | [9] -0.025 | ralimetinib -0.025 | [10] 0.101 | [11] 0.038 | [12] -0.017 | [13] -0.031 | [14] -0.093 | [15] 0.014 | [16] -0.099
active: ibrutinib 0.601

DHCR7 (UniProt Q9UBM7)
Chain of UniProt Q9UBM7 (Q9UBM7 whole entry, looked up): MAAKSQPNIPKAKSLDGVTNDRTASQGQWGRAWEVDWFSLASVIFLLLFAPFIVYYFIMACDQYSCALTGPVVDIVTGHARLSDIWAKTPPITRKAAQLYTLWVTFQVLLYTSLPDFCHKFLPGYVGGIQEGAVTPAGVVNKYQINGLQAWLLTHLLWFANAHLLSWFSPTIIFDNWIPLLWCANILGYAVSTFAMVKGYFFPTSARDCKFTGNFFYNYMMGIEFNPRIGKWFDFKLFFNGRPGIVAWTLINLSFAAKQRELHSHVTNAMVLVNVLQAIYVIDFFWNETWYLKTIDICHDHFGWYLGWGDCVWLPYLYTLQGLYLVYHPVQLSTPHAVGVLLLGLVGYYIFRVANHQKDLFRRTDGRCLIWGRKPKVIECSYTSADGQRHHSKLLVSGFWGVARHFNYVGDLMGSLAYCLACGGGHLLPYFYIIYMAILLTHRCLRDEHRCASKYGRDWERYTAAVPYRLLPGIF
inactive: erlotinib -0.051 | [1] 0.081 | [2] -0.153 | [3] -0.016 | [4] 0.033 | [5] -0.024 | [6] -0.019 | [7] -0.058 | [8] 0.075 | IRAK-1-4 Inhibitor I 0.007 | ibrutinib -0.026 | [9] 0.016 | ralimetinib 0.071 | [10] -0.042 | [11] -0.018 | [12] 0.01 | [13] -0.007 | [14] -0.017 | [15] -0.011 | [16] -0.002

DEF6 (UniProt Q9H4E7)
inactive: erlotinib 0.02 | [1] 0.07 | [2] -0.072 | [3] 0.067 | [4] -0.104 | [5] 0.016 | [6] -0.131 | [7] 0.05 | [8] 0 | IRAK-1-4 Inhibitor I 0.019 | ibrutinib 0.016 | [9] -0.007 | ralimetinib 0.098 | [10] -0.014 | [11] 0.022 | [12] 0.028 | [13] -0.024 | [14] -0.026 | [15] 0.066 | [16] -0.001

DNAJC3 (UniProt Q13217)
Chain of UniProt Q13217 (Q13217 whole entry, looked up): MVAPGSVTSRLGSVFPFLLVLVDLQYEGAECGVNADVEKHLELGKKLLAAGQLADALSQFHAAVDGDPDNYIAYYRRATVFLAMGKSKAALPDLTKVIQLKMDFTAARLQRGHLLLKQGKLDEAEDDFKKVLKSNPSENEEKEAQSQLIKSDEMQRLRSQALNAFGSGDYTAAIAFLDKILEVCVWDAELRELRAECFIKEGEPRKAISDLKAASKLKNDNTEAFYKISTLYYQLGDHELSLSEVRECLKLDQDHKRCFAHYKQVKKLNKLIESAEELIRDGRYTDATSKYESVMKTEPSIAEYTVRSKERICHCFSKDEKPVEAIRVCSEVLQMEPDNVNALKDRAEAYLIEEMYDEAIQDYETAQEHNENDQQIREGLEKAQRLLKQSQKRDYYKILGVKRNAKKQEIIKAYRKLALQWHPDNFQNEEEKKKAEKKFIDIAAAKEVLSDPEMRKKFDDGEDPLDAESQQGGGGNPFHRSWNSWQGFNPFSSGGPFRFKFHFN
inactive: erlotinib -0.002 | [1] -0.057 | [2] 0.06 | [3] 0.008 | [4] -0.021 | [5] -0.032 | [6] -0.02 | [7] -0.033 | [8] -0.047 | IRAK-1-4 Inhibitor I 0.011 | ibrutinib 0.009 | [9] -0.004 | ralimetinib -0.022 | [10] 0.007 | [11] -0.021 | [12] 0.024 | [13] 0.006 | [14] -0.011 | [15] -0.054 | [16] -0.018
